Experimental data taken from PubChem BioAssay (NCI).
Compounds without any hit were thinned out: in the full panel of roughly 83,000, 20% have a hit.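 Cell lines were cultured in 96-well plates, exposed to a single compound concentration, and assessed for percent growth 48 hours later.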 Unmarked numbers belong to inactive results. Activity calls are given as the source filed them. Rule for the calls: active = growth percent below 10; inactive = the rest.

What was measured:
Assay in all cases: NCI-60 one-dose screen, 48 h (100 = growth as untreated, 0 = no growth, -100 = all killed)
Details in all cases: 10 µM unless noted
HCT-15 colon = system: HCT-15 colon
HT29 colon = system: HT29 colon
SNB-75 CNS = system: SNB-75 CNS
SNB-19 CNS = system: SNB-19 CNS
U251 CNS = system: U251 CNS
PC-3 prostate = system: PC-3 prostate
SK-MEL-5 melanoma = system: SK-MEL-5 melanoma
UACC-62 melanoma = system: UACC-62 melanoma
LOX IMVI melanoma = system: LOX IMVI melanoma
SK-MEL-28 melanoma = system: SK-MEL-28 melanoma

Structure (SMILES)	growth (HCT-15 colon)	growth (HT29 colon)	growth (SNB-75 CNS)	growth (SNB-19 CNS)	growth (U251 CNS)	growth (PC-3 prostate)	growth (SK-MEL-5 melanoma)	growth (UACC-62 melanoma)	growth (LOX IMVI melanoma)	growth (SK-MEL-28 melanoma)
Cn1c(SCC(=O)c2ccc(F)cc2)nc2ccccc2c1=O	104%	101%	91.1%	96.9%	95.3%	94.8%	91.6%	82.2%	96.3%	105%
CC(C)(C)OC(=O)NCc1ccc(CNc2c([N+](=O)[O-])cnc3ccccc23)cc1	74%	83.8%	57.1%	70.8%	87.4%	68.9%	2.87% (active)	58.4%	35.4%	89.4%
CC(Nc1c(C#N)cnc2ccc(-c3cncc(-c4n[nH]c(=O)o4)c3)cc12)c1ccccc1 (stereo not given)	10.4%	20.2%	7.1% (active)	11.1%	17.6%	18.9%	-84.8% (active)	-37% (active)	-8.49% (active)	11.2%
O=C(CSc1nc2ccccc2c(=O)n1-c1ccc(Cl)c(Cl)c1)Nc1ccc(S(=O)(=O)Nc2ccc(Cl)nn2)cc1	99.5%	96.6%	68.8%	96.3%	91.6%	92.3%	100%	85%	97.4%	96.3%
C#CCOc1cccc(/C(N)=N/C(N)=N/c2nc3ccccc3s2)c1	57.4%	108%	109%	95.5%	84.9%	69.8%	95.3%	92.3%	-1.89% (active)	115%
COc1ccc(-c2cc(-c3ccc(N4CCOCC4)cc3)n3c(n2)nc2ccccc23)cc1OC	83.1%	105%	83.3%	85.1%	86.1%	73%	55.8%	94.3%	78.4%	94.4%
CCOC(=O)c1c(NC(=O)c2ccc(C(F)(F)F)cc2)sc2c3c(ccc12)OCN(C)C3	-38.2% (active)	-81% (active)	69.7%	26.7%	-72.5% (active)	65.3%	94.7%	88%	-95.1% (active)	95.8%
O=c1oc2ccc(-c3ccc(F)cc3F)cc2c(=O)n1-c1ccc(Br)cc1F	47.4%	109%	73.9%	71.7%	64%	78.9%	15%	21.1%	88.2%	77.3%
O=C(CCCCCCNC(=O)C(O)(O)C(F)(F)F)Nc1ncc(-c2ccccc2)s1	2.35% (active)	4.15% (active)	35.1%	6.24% (active)	-62.6% (active)	22.7%	-67.2% (active)	-76.6% (active)	-78.2% (active)	-19.6% (active)
Nc1nc(=O)n([C@H]2C[C@H](O)[C@@H](CO)O2)cc1C=O	107%	101%	122%	106%	106%	45%	101%	106%	106%	108%
CN1CCN(Cc2ccc(NC(=O)c3cncc(C#Cc4cnc5ccc(OCCCS(C)(=O)=O)nn45)c3)cc2C(F)(F)F)CC1	3.14% (active)	-10.8% (active)	-91.7% (active)	1.67% (active)	-4.26% (active)	1.61% (active)	-57% (active)	-57.3% (active)	-82.6% (active)	-21.8% (active)
COc1ccc(/C=N/N=C(/c2ccccc2)c2ccc3nc(-c4ccc(Cl)cc4)[nH]c3c2)cc1	59.7%	65.7%	106%	84.2%	79.4%	54.7%	81%	91.9%	77.6%	88.4%
O=C(CSc1nnc(-c2ccc(Cl)cc2)n1-c1ccccc1)Nc1ccc(Cl)cc1	81.5%	62.6%	-11.2% (active)	59.6%	32.7%	61.4%	82.2%	76.1%	10.8%	71.2%
C#C[C@]1(O)CC[C@H]2[C@@H]3CC=C4c5sc(Nc6cc(C)cc(C)c6)nc5CC[C@]4(C)[C@H]3CC[C@@]21C	-37.1% (active)	0.349% (active)	10.2%	14.8%	8.96% (active)	-8.26% (active)	-42.5% (active)	-16.4% (active)	-68.3% (active)	-37.9% (active)
COc1cc2oc(-c3cccc(NC(=O)c4cccc([N+](=O)[O-])c4)c3)cc(=O)c2c(OC)c1OC	56%	66.4%	-13.5% (active)	53.6%	41.9%	50.2%	55%	51%	33.4%	88.1%
CC(C)NC(=O)c1cc(-c2ccc(NC(=O)Nc3ccc(F)cc3)cc2)nc2cccnc12	99.5%	104%	101%	99.9%	104%	96.7%	101%	96%	98%	107%
Cc1cc(Br)ccc1-n1cc(C#N)c(N)c1C(=O)c1ccc(Br)cc1	97.6%	102%	95.6%	96.3%	99.9%	103%	95.7%	94.3%	96.6%	102%
Cn1ncc2ncc(-c3ccc4ncc(C#N)c(N5CCc6cc(F)c(Cl)cc65)c4c3)cc21	23.2%	41.4%	-1.84% (active)	51.6%	48.6%	26%	39.5%	20.8%	19.3%	48.4%
Cc1cc2nc(C(Cl)Cl)nc(-c3ccc(S(=O)(=O)N(C)C)cc3)n2n1	5.58% (active)	18%	55.5%	58.4%	39.2%	67.4%	80.3%	68.5%	17.7%	59.3%
CN1CCN(Cc2ccc(NC(=O)c3cncc(C#Cc4cnc5ccc(N)nn45)c3)cc2C(F)(F)F)CC1	49.5%	5.96% (active)	57.7%	35%	54.6%	36.9%	60.8%	70.8%	-63% (active)	41.2%
Cn1c2nc3ccccc3c-2cc2ccccc21	25%	30.2%	82.3%	45.5%	41.7%	46.2%	31.2%	46.2%	18.9%	76.1%
CC(C)(C)OC(=O)Nc1ccc(-c2cccc(Oc3ccc4nnc(Cl)n4n3)c2)cc1	65%	84.7%	126%	94.9%	91.2%	51.1%	19.5%	63.6%	82.9%	96.9%
C#CCOc1cccc(-c2nc(N)nc(Nc3ccccc3SSc3ccccc3Nc3nc(N)nc(-c4cccc(OCC#C)c4)n3)n2)c1	28.6%	96.9%	27.7%	-9.77% (active)	-48.9% (active)	7.33% (active)	57.3%	63.9%	-52.8% (active)	88.9%
C#Cc1cc(OC)c(C(=O)Nc2ccc(F)cc2C(=O)Nc2cccc(S(=O)(=O)C(F)(F)F)c2)cn1	-8.48% (active)	-30.3% (active)	-80.4% (active)	17.6%	0.45% (active)	4.89% (active)	-49% (active)	18.8%	-82.1% (active)	50%
CC(=O)OCCCCN1C=C/C(=C\C(=O)n2ccc3ccccc32)c2ccccc21	101%	113%	100%	103%	102%	101%	100%	89.4%	99.9%	111%
Cn1cc(-c2nnc(N)nc2-c2c[nH]c3ccc(Br)cc23)c2cc(Br)ccc21	91.3%	97.1%	82.3%	98.7%	99.7%	102%	101%	97.7%	101%	101%
